Consider 40 molecules from PubChem BioAssay (NCI).

This is part of a sample that, as a whole, favours compounds with a hit. Of some 83,000 tested, about 20% had one in any assay.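 Activity criterion: percent growth below 10, measured after cells in 96-well plates were exposed to a single compound concentration for 48 hours.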 Unmarked numbers belong to inactive results. Calls of active or inactive are those of the source.

This test has as its system OVCAR-3 ovarian. Kind of test: NCI-60 one-dose screen, 48 h (100 = growth as untreated, 0 = no growth, -100 = all killed). Particulars: 10 µM unless noted. As to the method:
Growth inhibition of the OVCAR-3 human tumor cell line is measured as a screen for anti-cancer activity. Cells are grown in 96 well plates and exposed to the test compound for 48 hours. Compounds are tested at a single concentration, which is 10^-5 M for most compounds. The reported endpoint is percent growth (GI% or GIPRCNT), where numbers from 0 - 100% represent growth inhibition, and numbers from -100% - 0 represent cell death. For example, a value of 40 represents 60% growth inhibition. A value of 0 means no net growth occurred over the course of the experiment. A value of -40 indicates 40% of cells at the beginning of the experiment died by the end of the experiment. A value of -100 means all cells are dead at the end of the experiment.
NCI-60 Human Tumor Cell Lines Screen was performed using the standard one-dose NCI protocol, which is described in more detail at https://dtp.cancer.gov/discovery_development/nci-60/default.htm.
Compounds with GIPRCNT values below 10 were considered active. Activity score was based on GIPRCNT using the following formula: […]
Score is 0 for GIPRCNT values of 100 or above, 50 for GIPRCNT values of 0, and 100 for GIPRCNT values of -100.
In the case of `COc1ccc(-c2nc(SC(C)C)nc(NNC(N)=S)c2C#N)cc1`, the growth was 18.2%.

With `Cc1cc(NCc2cc(Nc3ccnc4cc(Cl)ccc34)ccc2F)nc(N2CCN(c3ccccc3)CC2)n1`, the growth was 5.88% (active). In the case of `O=C(NCCCNc1cc(-c2cn(-c3ccccc3)nc2-c2cccc(O)c2)ccn1)c1ccc(F)cc1`, the growth is 38.4%. In the case of `COc1ccc(CN2C(=O)C(Cl)=C(Nc3cccc(C(F)(F)F)c3)C2=O)cc1`, the growth is 62%. As for `O=C(NC(CSSCC(NC(=O)c1ccccc1)C(=O)O)C(=O)O)c1ccccc1` (stereo not given), the figure is 99.6%. Consider `N[C@@H](CCCCNCC(=O)O)C(=O)O`, for which the growth is 114%. Regarding `COc1cccc(-c2nn(-c3ccccc3)cc2-c2ccnc(NCCNC(=O)Nc3cccc(C(F)(F)F)c3)c2)c1`, the growth was 39.2%.

On to `COc1ccc(NC(=O)CSc2nnc(-c3cc(-c4ccccc4)nc4ccccc34)n2-c2ccccc2)cc1`, for which the growth is 103%. The same measure for `COc1cc(/C=C/C(=O)c2c(C)nc3ccccc3c2C)ccc1OCCCN1CCN(C(=O)c2ccco2)CC1`: 97.9%. Turning to `Nc1n[nH]c(-c2cc(Cl)ccc2O)c1-c1ccccc1`, the growth is 107%.

In the case of `CCCCCCCOc1c(OC)cc(C2CC(=O)Nc3c2c(C)nn3-c2nc3ccccc3[nH]2)cc1OC` (stereo not given), the growth is -67.1% (active). For the molecule `Cc1cc(NCc2cc(Nc3ccnc4cc(Cl)ccc34)ccc2F)nc(N2CCSCC2)n1`, the growth was -32.6% (active).

In the case of `NC(=N\N=C/c1ccccc1[N+](=O)[O-])/C(N)=N\N=C/c1ccccc1[N+](=O)[O-]`, the growth is 116%. For `Cc1c(C(=O)NC(Cc2ccccc2)C(O)C(=O)NCc2ccc(F)cc2)[nH]c2ccccc2c1=O` (stereo not given), the growth is 114%. As for `O=C(NC(Cc1nnc2n(Cc3ccccc3)c(=O)c3c4c(sc3n12)CCCC4)c1ccc(Cl)cc1)c1ccccc1` (stereo not given), the figure is 90.4%; as for `Cc1ccc(/C=C2\C(=O)N(C)c3ccc(S(=O)(=O)Nc4ccc(C(C)(C)C)cc4)cc32)s1`, 11.4%. The same measure for `O=c1c2cc(F)ccc2sc2c(Nc3cccnc3)nc3ccccc3c12`: 108%; for `N=C(N)c1ccc(-c2ccc(-c3cncc4ccccc34)s2)s1`: -85.5% (active); for `CCN(CCNc1ccc(C)c2sc3ccccc3c(=O)c12)CC(C)(C)O`: 103%.

Take `O=C1CCC2=C3C4CCCCC4C(=O)C4CCCC(OC2C1)C34` (stereo not given): the growth was -28.8% (active). Consider `COc1ccc(Nc2nnc(SCc3ccccc3F)s2)cc1`, for which the growth was 111%.

Turning to `NCCCNc1nc2ccccc2c2c(=O)c3cccc(Cl)c3sc12`, the growth is -51.5% (active).

As for `CCC1(C2CCCC2)NC(=O)NC1=O` (stereo not given), the growth was 111%. `COc1ccc2occ(C3=C(c4c[nH]c5ccccc45)C(=O)N(O)C3=O)c2c1`: the growth is 98.9%. The same measure for `COc1cccc(-c2nn(-c3ccccc3)cc2-c2ccnc(NCCCNC(=O)Nc3ccc(Cl)c(Cl)c3)c2)c1`: 29.5%; for `O=c1c2c3c(sc2nc(N/N=C/c2ccc(Br)cc2)n1Cc1ccccc1)CCCC3`: 76.8%; for `NC[C@H](O)c1ccc(O)c(O)c1`: 108%. As for `COc1ccc(-c2nc(SCCC(C)C)nc(N/N=C\c3cccc([N+](=O)[O-])c3)c2C#N)cc1`, the figure is -30.4% (active); as for `COc1cccc(-c2nc3sccn3c2-c2ccnc(NCCNS(=O)(=O)c3cccc(F)c3)c2)c1`, 36.7%.

With `Cc1cc(C)c2c(-c3nnc(N)s3)cc(=O)oc2c1`, the growth is 105%. The same measure for `O=[N+]([O-])c1ccc(N2c3ccncc3Sc3ccncc32)cc1`: 94.2%. As to `Cc1ccc(S(=O)(=O)Oc2cc(OS(=O)(=O)c3ccc(C)cc3)cc(OS(=O)(=O)c3ccc(C)cc3)c2)cc1`, the growth was 96.3%.

With `CC/C=C1/C(=O)C=C[C@@H]1C/C=C\CCCC(=O)O`, the growth was 82.2%.

As to `CC1SC(c2ccc(OCc3ccccc3)cc2)N(NC(=O)C(O)(c2ccccc2)c2ccccc2)C1=O` (stereo not given), the growth was 31%. Take `COc1cc(/C=C/C(=O)c2ccc(Nc3nc(Nc4ccc(F)cc4)nc(Nc4ccc(Cl)cc4)n3)cc2)cc(OC)c1OC`: the growth was 190%. The same measure for `COc1ccc(C(=O)Nn2c(NCC(=O)N3c4ccccc4Sc4ccccc43)nnc2-c2ccc(O)cc2)cc1`: 121%; for `CCCCCS(=O)(=O)Nc1ccc(C(=O)O)cc1`: 110%; for `C[C@]12CC[C@@H]3c4cc(OC(F)F)c(O)cc4CC[C@H]3[C@@H]1CC[C@@H]2OS(N)(=O)=O`: -0.18% (active). Turning to `Cc1ccc(NS(=O)(=O)c2ccc3c(c2)C2OCCC2C(c2ccc(C(=O)C(C)C)cc2)N3)cc1C` (stereo not given), the growth was 59.6%. As for `CCN(CC)Cc1cccc(C(=O)OC)c1`, the figure is 111%.
